Assay results: paper PMC12136788
Positions count from the first letter of the chain named. Whole data set: some 24,000 sequences, median “enrichment r” near 0.99, cut for the highest 2% near 3.7. This is one part of a sample in which the highest values are shown more often than they occur.

T1: UNK ZnF1-3 (human, UniProt Q9C0B0 31-174)
T1 sequence: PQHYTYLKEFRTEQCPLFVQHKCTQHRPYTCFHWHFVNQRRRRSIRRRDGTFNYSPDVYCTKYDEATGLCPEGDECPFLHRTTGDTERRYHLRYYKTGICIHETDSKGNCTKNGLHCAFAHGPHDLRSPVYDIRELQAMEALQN

B1: chr1:89346535:89346536:+_ENSMUSG00000048000_ENSMUST00000174671|mus_hu|motif|central (ssRNA)
RNA: GGGAGUUCUACAGUCCGACGAUCAGCUGCCUCUUAAACGAGACAAAUUUUCAGCAGAAGGGCCCAAAACAAAAUGGUCCGGGUCCUCUGAAGUAAAAAUAUUUAUGGGAAAAAUCAGUUUUUGUAAGAAAGAAAAAUUAAGAACAACAGAGGAUUGAGCAUCA
B2: chr1:89346535:89346536:+_ENSMUSG00000048000_ENSMUST00000174671|mus_hu|FALSE|FALSE (ssRNA)
RNA: B1 RNA with G80U, G81A
B3: chr1:89346535:89346536:+_ENSMUSG00000048000_ENSMUST00000174671|mus_mus|motif|central (ssRNA)
RNA: GGGAGUUCUACAGUCCGACGAUCAAGAUGCCUCUUAAACGAGACAAAUUUUCACAUAAGGGCCCAAAACAAACUGGUCCGGGUCCUUGAAGUAAAAAUAUUUAUGGGAGGAGGGGAGAUCAGUUUUUAUAUGAAAGGAAAAUUCAACAGAGGAUUGAGCAUCA
B4: chr2:42509997:42509998:+_ENSG00000143924_ENST00000318522|hu_mus|hu_hu_hu_mus_True|78_78 (ssRNA)
RNA: GGGAGUUCUACAGUCCGACGAUCUCGCUGAGUCCUCUCCUCAUAAUUAAACAGGACUACUACUGAUGCGAUAAAAUAAACUAUCUCCCCUGUGGGAAGCAGGUAUACAUUCGCUCUACAGUCCUUUCCUCGAUAACCGUAUACCAACAGAGGAUUGAGCAUCA
B5: chr10:13251168:13251169:-_ENSMUSG00000019809_ENSMUST00000019945|mus_hu|FALSE|FALSE (ssRNA)
RNA: GGGAGUUCUACAGUCCGACGAUCAGCCAUAUUGUCUAGAAGUCUACUAAAACCUCGGUUUAAACAGGUAUUCAAAACUGUACUAAAAUCUGGGCUUUCCAACAUGUCUCUAGUUUCAUUGAGAAGUUUAAUAGUGGUAAUGUCCAACAGAGGAUUGAGCAUCA
B6: chr16:732453:732454:+_ENSG00000103266_ENST00000219548|hu_mus|FALSE|FALSE (ssRNA)
RNA: GGGAGUUCUACAGUCCGACGAUCUGCCAGGCAGGACAUGGGGCCUCAAUAGUCCUCUACCCAGCCGUUCUCAGAGAUGAAAGCGUCAAUGACUUCCUUCAUGGCCAAGUUGGGGAUGAGCUGUUCCUGGGUCAGAGGGCUCCGCAACAGAGGAUUGAGCAUCA
B7: chr9:95013113:95013114:-_ENSG00000196305_ENST00000443024|hu_hu|hu_hu_hu_mus_False|1_88 (ssRNA)
RNA: GGGAGUUCUACAGUCCGACGAUCCUCAGUCAGAAAGGGCGUGUAAGGAGCCAUAAGUCUGCACAGAGAAAGCAGGACACUGAACAGUGUCUCCAGAGCCAUGACACAGUCUUCCACCCCACUCUCACCCUUUAACCUUCUGCGCAACAGAGGAUUGAGCAUCA
B8: chr7:135612270:135612271:-_ENSG00000105887_ENST00000393085|hu_mus|hu_hu_hu_mus_False|38_48 (ssRNA)
RNA: GGGAGUUCUACAGUCCGACGAUCGUUUUUUUCUGAGAUGUUAAAUAGUACUUCAGUGGAAAACAAAACUUAACCUUUUAUUAAUGCAUGUAGUACCAGAAAGCAAAAUUUUAGCUUCAUUUAUUCAAAAAUAUUAACAUUAAGCAACAGAGGAUUGAGCAUCA
B9: chr11:94154035:94154036:-_ENSMUSG00000020863_ENSMUST00000107820|mus_mus|FALSE|FALSE (ssRNA)
RNA: GGGAGUUCUACAGUCCGACGAUCAAUAGUUAAGUUUUAAAGCAUAUGUUUCUGCCAAUGUACCAACACAAGAUGGACUUAAUACCAAAAAGAAAAAAAAAACAGUUCAACCUUUUUAUUAAAAAAAAAAAGAAAAAGAAAAAGCAACAGAGGAUUGAGCAUCA
B10: chr9:56975896:56975897:+_ENSMUSG00000042557_ENSMUST00000167715|mus_hu|FALSE|FALSE (ssRNA)
RNA: GGGAGUUCUACAGUCCGACGAUCACAUCAAAGCAUAUUUCUUUUAAUAAAAAAUUGACAGUAUGUACAUUAUGUACAAAAAAACAAGUUAAAAUUGUGUGUGUGUGUGCGUGUGUGUGUCAGAGAGUAAAGCUGGUGGAUGGCCAACAGAGGAUUGAGCAUCA
B11: chr7:135612270:135612271:-_ENSG00000105887_ENST00000393085|hu_mus|hu_hu_hu_mus_False|1_58 (ssRNA)
RNA: GGGAGUUCUACAGUCCGACGAUCGUUUUUUUCUGAGAUGUUAAAUAGUACUUCAGUGGAAAACAAAACUUAACCUUUCGCUAAUGCGUGUUGUACCAAAAGCAGACAUUUUAGCUUCAUUUAUUCAAAAAUAUUAAGAACAUUCAACAGAGGAUUGAGCAUCA
B12: chr1:58468927:58468928:-_ENSMUSG00000026034_ENSMUST00000148330|mus_mus|mus_mus_mus_hu_False|28_48 (ssRNA)
RNA: GGGAGUUCUACAGUCCGACGAUCAAUUACUGAAAAAGAUGUUCAUUACCUUAGCUAUGUACUUAAUGAACCAAAUUACCCAAACAACAUAAAAUGUGCAAUAUAAAAAGCUAUACAAUUUACAAAGCUGUACAAAAUAACUUACAACAGAGGAUUGAGCAUCA
B13: chr16:30313237:30313238:-_ENSMUSG00000022533_ENSMUST00000100013|mus_mus|FALSE|FALSE (ssRNA)
RNA: GGGAGUUCUACAGUCCGACGAUCAACAACCCUGAGGGAGACCCACAUUAAAAAAUCUUAUUUAUUUAAAAAGUUAAAAAGCUACAUAUCAUUAUUUAACAAUUACUUUACCAGACAUUUCUGUCCUUUAAGUAUGUGCAUAAACAACAGAGGAUUGAGCAUCA
B14: chr7:135612270:135612271:-_ENSG00000105887_ENST00000393085|hu_mus|hu_hu_hu_mus_False|28_108 (ssRNA)
RNA: GGGAGUUCUACAGUCCGACGAUCGUUUCUGAGAUGUAUGUUAAAUAGUACUUCAGUGGAAAACAAAACUUAACCUUUUAUUAAUGCGUGUUGUACCAAAAGCAGACCAUGGUUUUACAUUUAUUCAAAAAUAUUAACAUUAAGCAACAGAGGAUUGAGCAUCA
B15: chr7:135612270:135612271:-_ENSG00000105887_ENST00000393085|hu_mus|hu_hu_hu_mus_False|38_88 (ssRNA)
RNA: B8 RNA with G47U, A49C, C50A, U51G, C53G, A54G, G55A, U56G, A87G, A91U
B16: chr7:135612270:135612271:-_ENSG00000105887_ENST00000393085|hu_mus|hu_hu_hu_mus_False|28_58 (ssRNA)
RNA: GGGAGUUCUACAGUCCGACGAUCGUUUUUUUCUGAGAUGUUAAAUAGUACUUCAGUGGAAAACAAAACUUAACCUUUCGCUAAUGCGUGUUGUACCAAAAGCAGACCAUGGUUUUACAUUUAUUCAAAAAUAUUAACAUUAAGCAACAGAGGAUUGAGCAUCA
B17: chr16:30313237:30313238:-_ENSMUSG00000022533_ENSMUST00000100013|mus_hu|FALSE|FALSE (ssRNA)
RNA: GGGAGUUCUACAGUCCGACGAUCCAACCCUGAGGGAGACACACAUUAAAAAUCUUGUUAUUUAUUUAAAAAGUUAAAAAGUUACAUAUCAUUAUUUAACAAUUACUUUCCCAGACAUUUCUGUCCUUUAAGUAUGUGCAUAAACAACAGAGGAUUGAGCAUCA
B18: chr7:135612270:135612271:-_ENSG00000105887_ENST00000393085|hu_mus|hu_hu_hu_mus_False|28_38 (ssRNA)
RNA: B16 RNA with C78U, G79A, C80U, A98G, G101A, C102G, A103C, G104A, C106A
B19: 19477749_19479453_500_CDS_ENSMUSG00000028228_ENSMUST00000029885|mouse|control|control (ssRNA)
RNA: GGGAGUUCUACAGUCCGACGAUCUCUGGCUUCCAUUUCAAACAAUACCACUCUGUUAUCCUUUAUUUCUUCUGCUGAAAUCGUAAUACUCCCUUUCCCUGCAGGUUUGCCAUUUUUGAGCACCAGUGGUCGAGUUAGCUUCUUCAACAGAGGAUUGAGCAUCA
B20: chr2:9572718:9572719:+_ENSG00000119203_ENST00000238112|hu_mus|FALSE|FALSE (ssRNA)
RNA: GGGAGUUCUACAGUCCGACGAUCGACGUGGCCGGCAUGGUAACACCAGAACUUGAUUCCUGCAACUUCCUUAACUUCAUGAAAAUUGAUGGUUUCGAUUUUGUCCAUGCUUUCUUCCAAGUCUGUCUCAGUGUACAGCAUGUCCAACAGAGGAUUGAGCAUCA
B21: chr17:61655871:61655872:+_ENSG00000136485_ENST00000310827|hu_hu|FALSE|FALSE (ssRNA)
RNA: GGGAGUUCUACAGUCCGACGAUCGGUGGGGUAUGGGUGGUCAAAGGUGUUUCUGCAAAUAAACUCUGAACUCUCCUCAUCUAAACCAACAAGCUGAACCUUGUUGUUGUACUCCUCCACGAAGCUGCCCAGCGCCAAGCGAAACAACAGAGGAUUGAGCAUCA
B22: chr5:37680062:37680063:+_ENSMUSG00000029121_ENSMUST00000031004|mus_hu|mus_mus_mus_hu_False|1_18 (ssRNA)
RNA: GGGAGUUCUACAGUCCGACGAUCUUUGGGUGUAGCUGGUACCUCGUACACAGGACCGUCAUACAUGCCCCUGGAAACCCCUUGCAAUCCAAAAACCUUAUUCCUGAUUUUGACGCGCUGGUAGAGAUGCUCCGGGAAUGGCUUCAACAGAGGAUUGAGCAUCA

The binders below were run against T1, UNK ZnF1-3 (assay: nsRBNS (natural sequence RNA bind-n-seq); RBNS binding buffer (assumed for nsRBNS): 25 mM Tris pH 7.5, 150 mM KCl, 3 mM MgCl2, 0.01% Triton X-100, 500 ug/ml BSA, 20 U/ml SUPERase-In, 4 C; UNK is unkempt and MSI1 is Musashi-1; names of the RNAs are library labels; protein concentration not given here; high values mean tight binding).

Binder	binding signal
B1	10.8 enrichment R
B2	14.4 enrichment R
B3	0.843 enrichment R
B4	0.957 enrichment R
B5	1.27 enrichment R
B6	1.44 enrichment R
B7	1.12 enrichment R
B8	1.66 enrichment R
B9	6.23 enrichment R
B10	5.76 enrichment R
B11	0.611 enrichment R
B12	0.529 enrichment R
B13	4.91 enrichment R
B14	0.924 enrichment R
B15	4.08 enrichment R
B16	1.03 enrichment R
B17	3.61 enrichment R
B18	0.956 enrichment R
B19	0.645 enrichment R
B20	0.798 enrichment R
B21	1.21 enrichment R
B22	0.867 enrichment R
